Test results: PubChem BioAssay (NCATS)
Results filed as inconclusive are left out. Unless noted, calls come from the whole dose curve; as a rule, active = well fitted curve in either direction with a large enough effect (not every such curve was filed as active); inconclusive = small, poorly fitted or top-dose-only effect, or another doubt; inactive = flat fitted curve, though single readings scatter.

Tests used:
[1] = AP1 Signaling Pathway (AID 357); settings: ME-180 AP-1-bla reporter, EGF-induced, beta-lactamase ratio, 5 h; at 17.2 µM (top of the series) unless noted;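 note: ME-180 reporter cells stimulated with EGF at its EC50 level; % is set by controls: 0 for no effect and ±100 for the full control effect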
In short: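 Modulation of EGF-driven AP-1 transcription was assessed with a beta-lactamase reporter in ME-180 cells. Compound and EC50 EGF were co-incubated 5 hours at 37 °C before 2.5-hour CCF4 loading at room temperature and dual-emission reading.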

[2] = NFAT Signaling Pathway (AID 444); settings: Jurkat NFAT-bla M1, carbachol, beta-lactamase ratio, 5 h; at 17.2 µM (top of the series) unless noted;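 note: carbachol stimulus at about its EC50 of 1 µM final; % is set by controls: 0 for no effect and ±100 for the full control effect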
In short: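 Jurkat cells carrying an NFAT-driven β-lactamase reporter and co-transfected muscarinic M1 receptor were treated with compound plus carbachol (1 uM final, an EC50 level) for 5 h at 37 °C. CCF4 loading followed for 1 h at RT; 460/530 nm ratio gave %activity.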

[3] = Stat Signaling Pathway (AID 446); settings: ME-180 SIE beta-lactamase reporter, IL-6 stimulated, 5 h; at 17.2 µM (top of the series) unless noted;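 note: ME-180 cervical cancer cells given 40 pM IL-6 alongside compound; SIE-controlled beta-lactamase reporter measured as 460/530 nm FRET emission ratio; % is set by controls: 0 for no effect and ±100 for the full control effect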
In short: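 ME-180 SIE-bla cells; overnight plating; cpd + IL-6 40 pM, 5 h, 37 C; LiveBLAzer 2.5 h RT; 460/530 nm emission ratio. Normalized to 300 pM IL-6 and 125 nM JAK inhibitor controls.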

[4] = target: Glucocorticoid receptor (Homo sapiens) (UniProt P04150); test: GR-GFP Redistribution (AID 450;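 active = compounds whose dose series gives a full or clear partial fitted curve of increased nuclear translocation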; note: potency is the fitted concentration of half-maximal effect)
Glucocorticoid receptor (Homo sapiens), sequence (P04150 whole entry, looked up): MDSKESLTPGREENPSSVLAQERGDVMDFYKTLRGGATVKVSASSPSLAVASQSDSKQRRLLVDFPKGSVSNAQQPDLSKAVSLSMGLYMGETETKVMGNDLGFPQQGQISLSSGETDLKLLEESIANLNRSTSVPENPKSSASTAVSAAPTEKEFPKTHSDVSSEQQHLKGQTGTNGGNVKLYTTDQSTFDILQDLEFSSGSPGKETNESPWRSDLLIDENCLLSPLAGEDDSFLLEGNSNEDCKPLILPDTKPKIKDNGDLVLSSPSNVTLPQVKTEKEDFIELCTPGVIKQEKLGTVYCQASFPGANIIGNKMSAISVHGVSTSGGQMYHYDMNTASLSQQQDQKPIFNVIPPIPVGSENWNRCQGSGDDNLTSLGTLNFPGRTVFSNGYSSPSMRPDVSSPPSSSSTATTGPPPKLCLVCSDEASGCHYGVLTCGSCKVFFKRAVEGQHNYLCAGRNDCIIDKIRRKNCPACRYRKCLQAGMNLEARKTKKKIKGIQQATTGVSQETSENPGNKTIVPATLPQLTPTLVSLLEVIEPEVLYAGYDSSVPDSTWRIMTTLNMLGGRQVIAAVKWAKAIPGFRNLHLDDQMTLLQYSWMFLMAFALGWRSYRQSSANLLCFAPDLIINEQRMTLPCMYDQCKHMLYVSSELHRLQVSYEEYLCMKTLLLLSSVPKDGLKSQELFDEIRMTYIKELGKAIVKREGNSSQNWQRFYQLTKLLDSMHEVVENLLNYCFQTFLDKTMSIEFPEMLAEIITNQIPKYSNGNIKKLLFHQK

c1cncc(-c2nnc3sc(C4CCCCC4)nn23)c1
inactive: activity change, negative = inhibition [1] -18.8% | activity change, negative = inhibition [2] -20% | activity, negative = inhibition [3] -1.41% | Potency [4] > 20.6 µM

COCCNC(=O)C(C#N)c1nc2ccccc2nc1N1CCN(Cc2ccc3c(c2)OCO3)CC1 (stereo not given)
inactive: activity change, negative = inhibition [1] -20.2% | activity change, negative = inhibition [2] -26.8% | activity, negative = inhibition [3] 4.46% | Potency [4] > 20.6 µM

COc1ccc(C(O)C(CN2CCOCC2)c2ccccc2)cc1 (stereo not given)
inactive: activity change, negative = inhibition [1] -1.55% | activity change, negative = inhibition [2] 7.08% | activity, negative = inhibition [3] 8.61% | Potency [4] > 20.6 µM

CCOC(=O)CC(=O)CSc1nc2c(cc1C#N)CCCCC2
inactive: activity change, negative = inhibition [1] 2.56% | activity change, negative = inhibition [2] 1.41% | activity, negative = inhibition [3] -7.32% | Potency [4] > 20.6 µM

c1ccc(Cc2nn[nH]n2)cc1
inactive: activity change, negative = inhibition [1] 7.13% | activity change, negative = inhibition [2] -3.11% | activity, negative = inhibition [3] 8.05% | Potency [4] > 20.6 µM

CCOC(=O)c1ccccc1OCc1cc(/C=N/n2cncn2)ccc1OC
inactive: activity change, negative = inhibition [1] -21.7% | activity change, negative = inhibition [2] 8.94% | activity, negative = inhibition [3] -6.04% | Potency [4] > 20.6 µM

O=C(Nc1ccccn1)c1ccc(=O)[nH]n1
inactive: activity change, negative = inhibition [1] -7.67% | activity change, negative = inhibition [2] 0.366% | activity, negative = inhibition [3] 1.32% | Potency [4] > 20.6 µM

O=C(c1ccccc1)n1c(=S)nc2ccccn21
inactive: activity change, negative = inhibition [1] 4.19% | activity change, negative = inhibition [2] -14% | activity, negative = inhibition [3] -3.1% | Potency [4] > 20.6 µM

CC1CN(c2oc(-c3cccs3)nc2C#N)CC(C)O1 (stereo not given)
inactive: activity change, negative = inhibition [1] 3.54% | activity change, negative = inhibition [2] 5.83% | activity, negative = inhibition [3] 14.9% | Potency [4] > 20.6 µM

Cc1cccc(N2C(=O)CC(N3CCN(Cc4ccc(Cl)cc4)CC3)C2=O)c1 (stereo not given)
inactive: activity change, negative = inhibition [1] 1.23% | activity change, negative = inhibition [2] 6.12% | activity, negative = inhibition [3] 1.94% | Potency [4] > 20.6 µM

C=CCn1c(-c2ccccc2)n[nH]c1=S
inactive: activity change, negative = inhibition [1] 6.97% | activity change, negative = inhibition [2] -4.63% | activity, negative = inhibition [3] 3.46% | Potency [4] > 20.6 µM

CCCCOc1ccc(C2CC(=O)N(C)C2=O)cc1 (stereo not given)
inactive: activity change, negative = inhibition [1] -14.6% | activity change, negative = inhibition [2] -3.42% | activity, negative = inhibition [3] 4.12% | Potency [4] > 20.6 µM

CCC(=O)NC1(C(F)(F)F)C(=O)Nc2c1c(=O)[nH]c(=O)n2Cc1ccco1 (stereo not given)
inactive: activity change, negative = inhibition [1] 6.62% | activity change, negative = inhibition [2] 18.9% | activity, negative = inhibition [3] -0.859% | Potency [4] > 20.6 µM

O=C(CN1C(=O)c2ccccc2S1(=O)=O)c1ccccc1
inactive: activity change, negative = inhibition [1] 9.24% | activity change, negative = inhibition [2] -11.7% | activity, negative = inhibition [3] 3.52% | Potency [4] > 20.6 µM

Cc1cc(C)n(CC(=O)c2ccccc2)c(=O)c1C#N
inactive: activity change, negative = inhibition [1] 17.1% | activity change, negative = inhibition [2] -3.95% | activity, negative = inhibition [3] -3.77% | Potency [4] > 20.6 µM

CCOc1ccc(CCNC(=O)C(O)c2ccccc2)cc1 (stereo not given)
inactive: activity change, negative = inhibition [1] 13% | activity change, negative = inhibition [2] 4.66% | activity, negative = inhibition [3] 18.6% | Potency [4] > 20.6 µM

Cn1c(=O)oc2cc(C(=O)c3ccccc3)ccc21
inactive: activity change, negative = inhibition [1] -10.8% | activity change, negative = inhibition [2] -9.48% | activity, negative = inhibition [3] 0.21% | Potency [4] > 20.6 µM

Cc1nc(-c2c(-c3ccc(O)cc3O)noc2C(F)(F)F)cs1
inactive: activity change, negative = inhibition [1] -11.8% | activity change, negative = inhibition [2] -22% | activity, negative = inhibition [3] -18.8% | Potency [4] > 20.6 µM

C[C@@H]1C[C@H](Nc2ccccc2)c2ccccc2N1C(=O)c1cccnc1
inactive: activity change, negative = inhibition [1] 5.62% | activity change, negative = inhibition [2] -3.58% | activity, negative = inhibition [3] -2.73% | Potency [4] > 20.6 µM

Cc1cc(C)n(CC(=O)n2nc(C)cc2C)n1
inactive: activity change, negative = inhibition [1] 11.3% | activity change, negative = inhibition [2] -8.81% | activity, negative = inhibition [3] 8.01% | Potency [4] > 20.6 µM
